Assay outcomes from PubChem.
TAG inh: inhibitors of triacylglycerol accumulation; H9c2 cells, Nile Red lipid (TAG) fluorescence; cells loaded with 200 µM oleic acid; inhibition, % at 12.5 µM; hit rate 0.66% among 230,000; AID 651582;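 active = pattern-corrected inhibition of lipid staining of at least 50% with the nuclear-stain viability signal not falling by more than 50%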;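 also: 0% = DMSO wells and 100% = triacsin C control wells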
NPR1 activator: GC-A (human) enzyme activation; P16066; HEK293 GC-A cells, cGMP TR-FRET, EC30 ANP; 0% at EC30 ANP, 100% saturating ANP; activation, % at 10 µM; hit rate 0.14% among 370,000; AID 1671463; in the data active = activation above about 40%
GC-B act: GC-B (human) receptor activation; hit rate 0.11% among 370,000; HEK293-GC-B cells, CNP EC30, cGMP TR-FRET; 0% at EC30 CNP, 100% saturating CNP; AID 1920062; activation, % at 10 µM; P20594;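 active = activation at 10 µM reaching about 35% in either raw or pattern-adjusted values, limit read from the data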
HSV augment: increases HSV replication in cells; HSV replication augmentation in cells, fold increase; maximum fold increase; hit rate 0.005% among 220,000; in the data active = maximum fold increase above about 1.5; inconclusive = no clear call, values can overlap the other calls; tested in PC3 cells
Efflux pump mplx: inhibitors of Candida antifungal efflux pumps expressed in yeast | hit rate 0.44% among 330,000 | inhibition, % at 10 µM | S. cerevisiae Candida pump triplex, Nile Red efflux;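 active = plate passing quality check with inhibition over a set limit, or well fluorescence over plate mean plus 4 SD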;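 also: Nile Red retained in pooled yeast measured as flow cytometry median fluorescence; 0% = buffer negative control and 100% = Enniatin B positive control; higher means more Nile Red kept so more efflux inhibition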
A1 inh: inhibitors of the anti-apoptotic protein A1, read as caspase activation | MEF A1-2A-BIM cells, Caspase-Glo 3/7 luminescence, 3 h; percent of clofoctol response, vehicle zero | caspase activation, % (test concentration not listed) | hit rate 0.066% among 330,000;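 active = over half of replicate activation scores above 10%, or exactly half above 10 with the replicate mean above 10; inconclusive = replicate mean below 10 yet half the replicates above 10; inactive = over half of replicates below 10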
Cmpd fluor yeast: counter-screen for efflux pump inhibitors: compound fluorescence; AID 588517; S. cerevisiae AD/pABC3, flow cytometry; hit rate 4% among 1,700; shares compounds with Efflux pump mplx; fluorescence ratio to DMSO, % at 10 µM;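 active = fluorescence ratio to DMSO above its plate's cutoff, the plate mean ratio plus 5 SD, cut at about 210% in these data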;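 also: unstained yeast with no Nile Red so the signal is compound autofluorescence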
CaMdr1 efflux inh: inhibitors of Candida albicans Mdr1 efflux pump; inhibition, % at 10 µM; hit rate 1% among 1,700; shares compounds with Efflux pump mplx; S. cerevisiae AD/CaMDR1, Nile Red efflux, flow cytometry; in the data active = inhibition above about 26%;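 also: 0% = DMSO vehicle and 100% = reference inhibitor; higher means more Nile Red retained so more efflux inhibition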
Cdr2 pump inh: inhibitors of Candida albicans Cdr2 efflux pump | shares compounds with Efflux pump mplx | S. cerevisiae AD/CaCDR2, Nile Red retention, flow cytometry | Nile Red retention ratio vs DMSO, % at 10 µM | hit rate 4% among 1,700; in the data active = Nile Red retention ratio vs DMSO above about 190%;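 also: higher ratio means more blocking of Cdr2 efflux of the dye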
CaCdr1 efflux inh: inhibitors of Candida albicans Cdr1 efflux pump | hit rate 1% among 1,700 | S. cerevisiae AD/CaCDR1, Nile Red efflux, flow cytometry | shares compounds with Efflux pump mplx | inhibition, % at 10 µM;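 active = inhibition above the screen-wide mean plus twice its standard deviation, cut at about 32% in these data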
The depositor's hits bear a star; i = inactive; u = inconclusive; x = no result given. An excerpt weighted towards active compounds, which were near 1% of everything screened.

SMILES	TAG inh	NPR1 activator	GC-B act	HSV augment	Efflux pump mplx	A1 inh	Cmpd fluor yeast	CaMdr1 efflux inh	Cdr2 pump inh	CaCdr1 efflux inh
CCNC(=O)CCc1nc(-c2ccc(C(C)C)cc2)no1	x	0	-7	x	x	x	x	x	x	x
Cc1ccc(Cc2c(-c3ccc(C)cc3)nc3cc(C)ccn23)cc1	1	29	29	x	x	x	x	x	x	x
Cc1ccc(-c2cc(C(=O)Nc3ccc(S(=O)(=O)Nc4ncccn4)cc3)c3ccccc3n2)cc1	x	-9	-8	i	8.2*	0	101	0	83	0
Brc1cccc(OCCSc2ncccn2)c1	x	6	2	i	0	0	x	x	x	x
Cc1ccc(NC(=S)N(Cc2cccs2)Cc2cc3cccc(C)c3[nH]c2=O)cc1	6	-4	-1	i	8.9*	0	103	0	96	0
O=C(Oc1ccc(/C=N/NC(=O)c2ccccn2)cc1)c1ccc(Br)cc1	5	6	0	x	7.2*	-6	101	0	102	0
Cc1cccc(-c2cccc3c4c([nH]c23)[C@@H]2C[C@H](N(C)C(=O)Nc3ccccc3C)[C@H]([C@H](C)O)CN2CC4)c1	x	-5	-11	x	x	x	x	x	x	x
COc1ccc(S(=O)(=O)N(C)C[C@H]2Oc3c(NC(=O)Nc4ccc(C(F)(F)F)cc4)cccc3C(=O)N([C@H](C)CO)C[C@@H]2C)cc1	57*	x	x	x	34*	0	104	0	114	0
CCc1ccc2[nH]c(O)c(N=Nc3nc(-c4ccccc4)cs3)c2c1	3	-5	5	i	0.9*	0	105	0	91	0
O=C(CN1C(=O)CC(c2ccco2)Sc2ccccc21)Nc1ccc2c(c1)OCCO2 (centres undefined)	x	4	2	i	0.7*	1	101	0	96	0
Cn1cc([N+](=O)[O-])c(C(=O)Nc2sc3c(c2C#N)CCC3)n1	x	4	1	x	0	-3	111	0	129	0
COc1ccc(S(=O)(=O)N(C)C[C@H]2Oc3c(NC(=O)NC4CCCCC4)cccc3C(=O)N([C@H](C)CO)C[C@@H]2C)cc1	-3	1	3	x	131*	0	127	28*	97	17
CC(C)Cn1c(SCC#N)nc2ccccc2c1=O	-18	2	1	i	0	0	x	x	x	x
CC(=O)NC1=NC(=O)/C(=C/c2cc(C)n(-c3ccc(NC(C)=O)cc3)c2C)S1	0	-5	-6	i	1.4*	-1	120	0	97	2
c1csc(-c2nc3c4ccccc4c4ccccc4c3[nH]2)c1	9	-50	-21	i	0.4*	0	105	0	91	0
Cc1ccc2[nH]cc(/C=C/c3cc[n+](C)cc3)c2c1	x	-12	-11	x	9.3*	0	908*	7	137	6
CNC(=O)[C@@H](NC(=O)[C@H](CC(C)C)[C@H](O)C(=O)NO)C(C)(C)C	x	3	-8	x	x	x	x	x	x	x
CCCCCC[N+](C)(C)CCSSCC[N+](C)(C)CCCCCC	-6	3	3	i	0	0	x	x	x	x
O=C(OC1CCOC1=O)c1ccc(S(=O)(=O)N2CCCCCC2)cc1 (centres undefined)	-12	6	8	i	0	1	x	x	x	x
CCOc1ccccc1/C=C/c1onc(C)c1S(=O)(=O)N1CCC(C(=O)N(CC)CC)CC1	x	-4	3	x	0.2*	0	106	0	108	0
COCCn1c(SCC(=O)Nc2ccc(NC(C)=O)cc2)nc2c([nH]c3ccccc32)c1=O	8	-6	-3	x	0	u	x	x	x	x
CCC(C)n1cnc2c(c1=O)c1nc3ccccc3nc1n2Cc1ccc(OC)cc1 (centres undefined)	32	53*	54*	i	70*	0	100	0	123	1
Cc1ncc(C(=O)O)c(C(=O)O)c1N	x	0	5	i	5.5*	-1	115	0	108	0
N#Cc1cccc(NC(=O)OC2CC3CC2[C@H]2CCCCN2[C@H]3Cc2ccccc2)c1 (some centres undefined)	x	-2	-4	x	x	x	x	x	x	x
O=C(NCCO)/C(=C\c1ccc(Br)cc1)NC(=O)c1cccs1	x	-2	-3	i	7.5*	-1	103	0	96	0
SMILES	TAG inh	NPR1 activator	GC-B act	HSV augment	Efflux pump mplx	A1 inh	Cmpd fluor yeast	CaMdr1 efflux inh	Cdr2 pump inh	CaCdr1 efflux inh
OCCN1CCN(CC/C=C2/c3ccccc3Sc3ccc(C(F)(F)F)cc32)CC1	-7	-20	-10	x	0	0	110	0	112	0
COC(=O)C1CCCN(C(=O)C2CCN(S(=O)(=O)c3cccc4cccnc34)CC2)C1 (centres undefined)	x	-9	-5	x	x	x	x	x	x	x
O=[N+]([O-])c1ccc(N2CCc3ccccc3C2)nc1	-8	4	-8	x	0.6*	-2	110	0	131	0
Cc1ccc([C@@H]2[C@@H]3C(=O)N(C)C(=O)[C@@H]3[C@@H]3C(=O)Nc4ccccc4C(=O)N23)cc1	x	6	2	x	0.6*	-1	95	0	97	0
Cn1c(SCC(=O)Nc2ccc3nc(SCC(=O)NC4CC4)sc3c2)nnc1-c1ccccc1	x	-4	-10	i	1.1*	0	100	0	123	0
COc1cc(Cl)ccc1OCc1cc(C(=O)N2CCCCCCC2)no1	x	0	-4	x	0	-1	x	x	x	x
COC(=O)C1CN(Cc2ccccc2)CCS(=O)(=O)N1Cc1ccccc1F (centres undefined)	x	-7	-1	x	x	x	x	x	x	x
Cc1occc1C(=O)NNC(=O)c1ccc(F)cc1	-9	0	1	i	0	-1	x	x	x	x
c1ccc(-c2ccc3c(c2)c2c4n3CCN=C4CCC2)cc1	x	1	-14	i	0.3*	x	103	0	106	0
COc1ccc(OCCCC(=O)Nc2nc(-c3ccccn3)cs2)cc1	20	-4	3	i	0	0	x	x	x	x
O=C(NC1CCCCN(Cc2cccc(C(F)(F)F)c2)C1=O)C1C2CC3CC(C2)CC1C3 (centres undefined)	x	-3	8	x	x	x	x	x	x	x
CCOc1ccc(-c2c(C(=O)N/N=C(\C)c3ccccc3OC)nnn2-c2nonc2N)cc1	x	1	3	x	0	2	98	0	92	0
CCN(CC)c1ccc2c(C)c(Cl)c(=O)oc2c1	5	16	1	i	0	0	x	x	x	x
